According to PubChem BioAssay:
The source made the active and inactive calls.

Columns and labels:
[1] = E. coli DRC41 culture turbidity changes, primary screen, E. coli filamentation inducer project, strain DRC41, OD650, 48 h (AID 1152);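 also: E. coli MC1000 strain DRC41 lacking acrAB efflux pump and sulA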; conditions: E. coli DRC41 (acrAB sulA), higher = more signal, called active from +8 up or from −8 down
[2] = small-molecule binders of probe aLefty1, primary screen, biochemical, small-molecule microarray, 635/667 nm fluorescence (AID 1153); conditions: higher = more signal;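 also: score merges spot fluorescence with signal-to-noise ratio from the scanned slide images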
[3] = PSAC antagonists in infected red cells, primary screen, cell-based, P. falciparum Indochina, OD700, 1 h (AID 1154); conditions: P. falciparum Indochina infected RBC osmotic lysis, higher = more signal, called active from +8 up or from −8 down
[4] = PSAC antagonists in infected red cells, primary screen, cell-based, P. falciparum Indochina, OD700, 2 h (AID 1155);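 also: lysis reports solute entry through the parasite surface anion channel PSAC; channel blockers reduce lysis of infected cells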; conditions: P. falciparum Indochina infected erythrocytes, osmotic lysis OD700; higher = more signal, called active from +8 up or from −8 down
[5] = osmotic lysis modulators in infected erythrocytes, primary screen, PSAC antagonist project, cell-based, P. falciparum Indochina, OD700, 3 h (AID 1156); conditions: higher = more signal, called active from +8 up or from −8 down
[6] = PSAC antagonists in infected red cells, primary screen, cell-based, P. falciparum Indochina, OD700, 18 h (AID 1157); conditions: P. falciparum Indochina infected erythrocytes, osmotic lysis OD700, 18 h; higher = more signal, called active from +8 up or from −8 down
[7] = modulators of S6 phosphorylation in cells, primary screen, cell-based, A549, cytoblot, luminescence, serum-stimulated (AID 1158); conditions: A549 phospho-S6 cytoblot, 5 h, higher = more signal;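 also: serum-stimulated A549 lung adenocarcinoma cells; signal is phosphorylated S6 detected by cytoblot immunostaining with HRP secondary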
[8] = target: NADPH oxidase 2 (Homo sapiens) (UniProt P04839); assay: NOX2-dependent H2O2 signal modulators, primary screen, NOX inhibitor project, cell-based, HEK293-NOX2, PMA-stimulated, Amplex Red fluorescence (AID 1159); conditions: 45 min, higher = more signal, called active from +8 up or from −8 down; also: test concentration not given here
Chain of NADPH oxidase 2 (Homo sapiens) (P04839 whole entry, looked up): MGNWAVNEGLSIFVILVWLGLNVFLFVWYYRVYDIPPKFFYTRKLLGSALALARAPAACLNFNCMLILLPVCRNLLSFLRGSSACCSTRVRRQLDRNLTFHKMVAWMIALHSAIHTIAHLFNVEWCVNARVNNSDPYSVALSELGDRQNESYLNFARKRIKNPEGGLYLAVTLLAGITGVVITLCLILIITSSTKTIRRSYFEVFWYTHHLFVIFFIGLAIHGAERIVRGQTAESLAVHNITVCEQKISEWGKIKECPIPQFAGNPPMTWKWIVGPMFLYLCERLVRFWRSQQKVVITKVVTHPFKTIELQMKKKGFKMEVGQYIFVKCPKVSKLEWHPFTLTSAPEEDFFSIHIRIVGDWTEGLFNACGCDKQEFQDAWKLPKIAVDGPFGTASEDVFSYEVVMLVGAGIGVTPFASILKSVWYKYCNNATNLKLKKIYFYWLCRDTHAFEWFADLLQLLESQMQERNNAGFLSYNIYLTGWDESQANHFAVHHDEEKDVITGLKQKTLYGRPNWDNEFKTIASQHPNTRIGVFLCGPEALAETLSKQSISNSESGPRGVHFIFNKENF

[9] = target: NADPH oxidase 4 (Homo sapiens) (UniProt Q9NPH5); assay: NOX4-dependent H2O2 signal modulators, primary screen, NOX inhibitor project, cell-based, HEK293-NOX4, tetracycline-induced, Amplex Red fluorescence (AID 1160); conditions: 45 min, higher = more signal, called active from +8 up or from −8 down
Chain of NADPH oxidase 4 (Homo sapiens) (Q9NPH5 whole entry, looked up): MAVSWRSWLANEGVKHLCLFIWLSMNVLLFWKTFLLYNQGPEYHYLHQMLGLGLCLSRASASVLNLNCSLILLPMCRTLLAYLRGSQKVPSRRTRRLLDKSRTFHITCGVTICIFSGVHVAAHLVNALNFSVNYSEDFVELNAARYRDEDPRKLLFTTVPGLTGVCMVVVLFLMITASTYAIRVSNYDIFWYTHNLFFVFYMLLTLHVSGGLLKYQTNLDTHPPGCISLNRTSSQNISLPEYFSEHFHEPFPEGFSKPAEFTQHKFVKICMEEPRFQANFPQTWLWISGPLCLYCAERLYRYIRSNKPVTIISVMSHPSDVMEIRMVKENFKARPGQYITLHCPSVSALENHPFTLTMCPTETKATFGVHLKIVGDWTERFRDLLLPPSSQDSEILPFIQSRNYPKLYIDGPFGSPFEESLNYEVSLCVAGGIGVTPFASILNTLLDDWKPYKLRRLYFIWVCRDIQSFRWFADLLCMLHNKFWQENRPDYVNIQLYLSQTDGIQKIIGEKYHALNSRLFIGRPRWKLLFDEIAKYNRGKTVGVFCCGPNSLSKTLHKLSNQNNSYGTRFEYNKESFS

[10] = target: NADPH oxidase 5 (Homo sapiens) (UniProt Q96PH1); assay: NOX5-dependent H2O2 signal modulators, primary screen, NOX inhibitor project, cell-based, HEK293-NOX5, Amplex Red fluorescence (AID 1161); conditions: HEK293-NOX5, ionomycin, 45 min, higher = more signal
Chain of NADPH oxidase 5 (Homo sapiens) (Q96PH1 whole entry, looked up): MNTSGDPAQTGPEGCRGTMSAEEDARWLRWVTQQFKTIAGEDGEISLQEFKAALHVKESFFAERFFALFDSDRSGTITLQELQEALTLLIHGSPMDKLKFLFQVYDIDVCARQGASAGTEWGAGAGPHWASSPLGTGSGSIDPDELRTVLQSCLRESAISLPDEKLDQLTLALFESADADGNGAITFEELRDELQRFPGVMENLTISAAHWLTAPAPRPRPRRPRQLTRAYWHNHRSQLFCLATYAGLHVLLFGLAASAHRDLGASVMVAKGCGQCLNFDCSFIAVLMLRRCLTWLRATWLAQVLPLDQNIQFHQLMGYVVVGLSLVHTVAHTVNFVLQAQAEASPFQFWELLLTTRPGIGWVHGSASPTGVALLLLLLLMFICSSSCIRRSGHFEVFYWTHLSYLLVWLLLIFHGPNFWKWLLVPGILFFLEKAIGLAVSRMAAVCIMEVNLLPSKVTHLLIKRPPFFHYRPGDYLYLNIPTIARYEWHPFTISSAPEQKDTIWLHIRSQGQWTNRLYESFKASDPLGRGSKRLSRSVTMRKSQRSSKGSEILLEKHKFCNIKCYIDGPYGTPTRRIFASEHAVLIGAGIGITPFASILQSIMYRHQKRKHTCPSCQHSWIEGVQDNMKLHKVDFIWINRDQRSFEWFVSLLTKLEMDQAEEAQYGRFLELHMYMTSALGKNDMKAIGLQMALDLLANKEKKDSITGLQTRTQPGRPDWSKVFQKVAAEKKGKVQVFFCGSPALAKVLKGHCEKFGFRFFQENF

[11] = A549 cell viability effects, profiling panel, calcein-AM fluorescence, 48 h, basal (AID 1162); conditions: higher = more signal; also: test concentration not given here
[12] = adipocyte viability effects, profiling panel, cell-based, 3T3-L1 adipocytes, calcein-AM fluorescence, 48 h, basal (AID 1163); conditions: 3T3-L1 adipocytes viability, higher = more signal; also: test concentration not given here
[13] = HepG2 cell viability effects, profiling panel, calcein-AM fluorescence, 48 h, basal (AID 1164); conditions: higher = more signal; also: test concentration not given here
[14] = MM1S cell viability effects, profiling panel, calcein-AM fluorescence, 48 h, basal (AID 1165); conditions: higher = more signal;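 also: viability of MM1S multiple myeloma cells under basal unstimulated conditions; test concentration not given here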
[15] = basal RPMI8226 viability, no added stimulus, profiling panel, cell-based, calcein-AM fluorescence, 48 h, PK04 Diversity Set (AID 1166); conditions: RPMI8226 myeloma viability, higher = more signal;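 also: cells grown under basal conditions without added stimulus; test concentration not given here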
[16] = basal HepG2 mitochondrial membrane potential changes, profiling panel, cell-based, JC-1 fluorescence, 24 h, 100 nL compound (AID 1167); conditions: higher = more signal; also: test concentration not given here
[17] = basal 3T3-L1 adipocyte mitochondrial potential changes, profiling panel, cell-based, JC-1 fluorescence, 3T3-L1 adipocytes, 24 h, 100 nL compound (AID 1168); conditions: JC-1 mitochondrial fluorescence, higher = more signal, called active from +8 up or from −8 down; also: test concentration not given here
[18] = basal RPMI8226 mitochondrial membrane potential changes, profiling panel, cell-based, JC-1 fluorescence, 24 h, 100 nL compound (AID 1169); conditions: RPMI8226 myeloma, JC-1 mitochondrial potential fluorescence, higher = more signal; also: test concentration not given here
[19] = basal MM1S mitochondrial membrane potential changes, profiling panel, cell-based, JC-1 fluorescence, 24 h, 100 nL compound (AID 1170); conditions: higher = more signal; also: test concentration not given here
[20] = A549 lung cancer cell viability effects, profiling panel, resazurin fluorescence, 24 h, PK04 Diversity Set (AID 1171); conditions: higher = more signal, called active from +8 up or from −8 down; also: test concentration not given here

Structure (SMILES)	z-score [1]	composite z-score [2]	z-score [3]	z-score [4]	z-score [5]	z-score [6]	z-score [7]	z-score [8]	z-score [9]	z-score [10]	z-score [11]	z-score [12]	z-score [13]	z-score [14]	z-score [15]	z-score [16]	z-score [17]	z-score [18]	z-score [19]	z-score [20]
C=C(/C(=C/C[C@H](OC(C)=O)c1ccccc1OCCO)c1cnc2ccccc2c1)C(C)C	-0.564 (inactive)	-0.0654	9.77 (active)	1.55 (inactive)	1.29 (inactive)	0.724 (inactive)	0.193	-0.353 (inactive)	-0.402 (inactive)	-1.08	0.689	-0.665	0.218	-3.32	-2.23	0.469	-1.34 (inactive)	0.251	-0.685	-0.0361 (inactive)
CCCCCCc1nc(-c2ccc(OC)nc2)cc2c1[Si](C(C)C)(C(C)C)O[C@H]2c1ccccc1	-1.03 (inactive)	-0.0559	0.614 (inactive)	0.139 (inactive)	0.245 (inactive)	-0.353 (inactive)	-0.168	0.0155 (inactive)	-0.95 (inactive)	-1.64	-0.33	-0.261	-1.1	-0.26	-1.12	-1.14	-1.3 (inactive)	-0.198	-0.281	0.98 (inactive)
O=C1C[C@@](C(=O)NCCN2CCOCC2)(c2ccc([N+](=O)[O-])cc2)[C@@H](c2ccc(CO)cc2I)N1CC12CC3CC(CC(C3)C1)C2	-0.942 (inactive)	0.344	18.9 (active)	10.2 (active)	0.797 (inactive)	1.28 (inactive)	0.238	-8.18 (active)	-1.75 (inactive)	1.58	-4.03	0.546	-5.11	-3.86	-4.39	-2.72	0.981 (inactive)	-0.93	-2.17	-4.83 (inactive)
CCCC[C@@H]1C[C@H]1[C@@H](NC(=O)c1ccco1)c1ccc(-c2ccccc2)cc1	-1.73 (inactive)	0.142	-0.38 (inactive)	-0.912 (inactive)	1.59 (inactive)	-1.91 (inactive)	1.28	-4.04 (inactive)	-3.5 (inactive)	-2	-0.359	0.222	-1.05	-0.15	-1.03	-1.07	-0.168 (inactive)	-0.0532	0.0163	-1.04 (inactive)
C=CCN1C(=O)[C@@]2(Cc3ccccc31)N=C(c1ccc(OCCCO)cc1)O[C@H]2c1ccccc1	0.613 (inactive)	0.481	14.6 (active)	3.47 (inactive)	3.29 (inactive)	1.35 (inactive)	0.104	-2.01 (inactive)	-0.253 (inactive)	-2.65	-0.914	-0.107	-1.38	-3.23	-2.16	-0.927	0.133 (inactive)	-0.942	-1.29	-1.99 (inactive)
C=CCC(OC(C)=O)[C@@H]1[C@@H](N(Cc2ccc(-c3ccccc3)cc2)C(=O)Cc2ccc(OC)cc2)c2cc(OCCCO)ccc2N1C(=O)Cc1ccc2ccccc2c1 (stereo not given in full)	-0.59 (inactive)	-0.0654	0.747 (inactive)	0.314 (inactive)	0.198 (inactive)	0.186 (inactive)	-0.185	0.304 (inactive)	1.09 (inactive)	1.35	0.247	0.358	0.71	-0.391	-0.252	1.25	-1.73 (inactive)	0.158	0.338	-0.599 (inactive)
[N-]=[N+]=NCc1ccccc1C[C@]1(C(=O)N2CCCCC2)N=C(c2ccc(OCCCO)cc2)O[C@H]1c1ccccc1N=[N+]=[N-]	-0.365 (inactive)	0.286	30.8 (active)	26.5 (active)	3.55 (inactive)	6.26 (inactive)	1.9	-2.45 (inactive)	0.306 (inactive)	-2.97	-1.27	1.03	-0.454	-2.18	-3.48	0.345	-0.187 (inactive)	-1.16	-1.07	-0.6 (inactive)
Cc1ccc(S[C@]2(C(=O)NCCCN(C)C)CC(=O)N(Cc3cc(C(F)(F)F)cc(C(F)(F)F)c3)[C@@H]2c2ccc(CO)cc2)cc1	-0.48 (inactive)	-0.506	1.24 (inactive)	0.0808 (inactive)	-0.0534 (inactive)	0.327 (inactive)	1.11	-0.373 (inactive)	0.414 (inactive)	0.942	-0.159	0.374	-0.767	-0.47	0.51	0.263	-0.849 (inactive)	0.199	0.339	-0.106 (inactive)
COc1ccc([Si](C)(C)[C@H]2[C@H](CCO)O[C@@]3(C(=O)N(Cc4ccc(N(C=O)c5ccccc5)cc4)c4ccccc43)[C@@H]2C)cc1	-0.208 (inactive)	0.0406	17.5 (active)	5.72 (inactive)	-0.149 (inactive)	1.87 (inactive)	0.788	0.118 (inactive)	0.859 (inactive)	2.37	-0.585	-1.32	-2.76	-1.48	-3.78	0.119	-0.393 (inactive)	-1.03	-1.88	-1.68 (inactive)
